In all, about 110,000 compounds were measured (“z-score”: median about -0.1, highest 2% from about 2 on). Many of the other results were omitted from the sample, so the highest values are more common in it than they were. Activity calls are given as the source filed them.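 How the source made its calls: active means z-score in the third read window above 3 or below -3; inactive means the rest.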
What follows are molecules tested against Metabotropic glutamate receptor 8 (Rattus norvegicus) (UniProt P70579) (assay: rat mGluR8 modulators via GIRK flux, primary screen, cell-based, thallium flux, HTS (AID 488969)). Conditions: HEK293 rat mGluR8, GIRK (G protein-gated inwardly rectifying potassium channel) thallium flux, FluoZin2; at 10 µM; stronger effect = higher value; submaximal glutamate (EC20) added with thallium.
Metabotropic glutamate receptor 8 (Rattus norvegicus), sequence (P70579 whole entry, looked up): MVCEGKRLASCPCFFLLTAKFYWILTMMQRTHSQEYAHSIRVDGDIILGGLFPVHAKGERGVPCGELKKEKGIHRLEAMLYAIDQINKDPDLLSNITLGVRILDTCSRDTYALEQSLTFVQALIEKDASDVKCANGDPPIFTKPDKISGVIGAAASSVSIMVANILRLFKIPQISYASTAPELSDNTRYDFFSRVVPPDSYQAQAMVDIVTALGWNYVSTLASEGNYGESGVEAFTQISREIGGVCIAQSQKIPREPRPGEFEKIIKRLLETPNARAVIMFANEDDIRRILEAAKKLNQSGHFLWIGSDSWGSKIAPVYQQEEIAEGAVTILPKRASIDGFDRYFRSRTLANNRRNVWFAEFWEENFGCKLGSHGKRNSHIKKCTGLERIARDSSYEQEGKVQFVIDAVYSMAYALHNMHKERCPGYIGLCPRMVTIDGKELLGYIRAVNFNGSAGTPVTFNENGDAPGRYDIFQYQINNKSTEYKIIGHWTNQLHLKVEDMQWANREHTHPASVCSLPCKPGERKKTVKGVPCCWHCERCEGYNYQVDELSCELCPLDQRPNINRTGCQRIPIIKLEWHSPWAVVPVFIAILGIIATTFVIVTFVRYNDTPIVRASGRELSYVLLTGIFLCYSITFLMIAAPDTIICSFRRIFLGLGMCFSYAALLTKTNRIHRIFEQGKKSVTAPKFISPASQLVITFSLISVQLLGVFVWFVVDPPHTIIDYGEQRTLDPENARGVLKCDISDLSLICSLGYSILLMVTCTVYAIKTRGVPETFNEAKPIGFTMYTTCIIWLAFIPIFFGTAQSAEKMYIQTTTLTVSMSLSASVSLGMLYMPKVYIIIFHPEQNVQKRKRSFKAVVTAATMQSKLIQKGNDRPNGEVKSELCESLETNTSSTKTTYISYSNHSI

Row | SMILES | z-score
1 | Cc1noc(/C=C/N(C)C)c1S(=O)(=O)N1CCCC(C(=O)NCc2ccc(Cl)cc2)C1 (stereo not drawn) | -0.29
2 | CC(C)OC(=O)c1c(N)sc2c1CCCC2 | 2.03
3 | CCN(CC)C(=O)COc1cc(C)cc2oc(=O)cc(-c3ccccc3)c12 | -0.189
4 | Cc1onc(-c2ccccc2)c1C(=O)NC(=S)Nc1sc2c(c1C#N)CCCC2 | 4.1 (active)
5 | Cc1ccc(NC(=S)Nc2nc(CC(=O)Nc3ccccc3)cs2)cc1 | 0.0541
6 | Cc1cc([N+](=O)[O-])ccc1NC(=S)NC(=O)Cc1ccccc1 | 6.82 (active)
7 | CCNC(=O)COC(=O)C1C(C(=O)OCC)=C(C)NC(C)=C1C(=O)OCC | -0.145
8 | CCN1CCN(c2cc(C)c3cc(NC(=O)c4ccc(Br)o4)ccc3n2)CC1 | 3.44 (active)
9 | CC(C)c1ccc2[nH]c(O)c(N=NC(=O)c3cccc(S(=O)(=O)N4CCCCC4)c3)c2c1 | -0.156
10 | CC(C)NC(=S)NC(=O)c1ccc(-c2ccccc2)cc1 | 0.201
11 | COC(=O)CC1COc2ccccc2N1C(=O)c1ccc(C(C)(C)C)cc1 (stereo not drawn) | -0.191
12 | CCOc1ccc(-c2nc(-c3ccc(OC)c(OC)c3)no2)cc1OCC | 4.75 (active)
13 | CC(=O)NC1=NN(C(C)=O)C(C)(CS(=O)(=O)c2ccc(C)c(C)c2)S1 (stereo not drawn) | -0.323
14 | CCOc1ccc2nc(NC(=S)N(C)C)sc2c1 | -0.436
15 | CC12CCC(C(=O)N(CC(O)CN3CCCCCC3)C1=O)C2(C)C (stereo not drawn) | 0.13
16 | COc1ccc(N=C/C=C2\C=C(c3ccccc3)OC(C)(C)O2)cc1 | -0.461
17 | CN(C)CC(O)COc1ccc(-c2ccc(C#N)cc2)cc1 (stereo not drawn) | 2.48
18 | S=C(NN=C1CCCCCC1)Nc1ccc(Cl)cc1 | 9.7 (active)
19 | Cc1cc(NC(=O)c2cc3ccccc3oc2=O)no1 | 0.0723
20 | CCOC(=O)c1c(C)n(C)c2ccc(O)c(CN3CCC(C)CC3)c12 | 3.63 (active)
21 | CCCN1CNC(=S)N(c2ccc(C(=O)OCC)cc2)C1 | -2.04
22 | COCCCNC(=O)c1ccc2c(=O)n(CC3CCCO3)c(=S)[nH]c2c1 (stereo not drawn) | 0.247

Row | SMILES | z-score
23 | CC(NC(=O)c1ccc(-c2cc(C(F)(F)F)ccc2Cl)o1)c1ccccc1 (stereo not drawn) | -0.132
24 | Cc1ccc(O)c(C(=O)/C=C/c2ccc3c(c2)OCCCO3)c1 | 0.653
25 | Cc1ccc(/C=C(\C#N)C(=O)Nc2c(C)cccc2C)s1 | -0.0444
26 | O=C(Nc1cccnc1)C(Cc1ccccc1)n1cccc1 (stereo not drawn) | 0.0231
27 | CC(C(=O)NCCN1C(=O)S/C(=C\c2cccs2)C1=O)N1C(=O)c2ccccc2C1=O (stereo not drawn) | -0.139
28 | Cc1cc(=O)[nH]c(N/N=C/c2cccs2)n1 | -0.0197
29 | Cc1nn(-c2cccc(Cl)c2)c2c1C(c1cccnc1)C(C#N)=C(N)O2 (stereo not drawn) | 0.0248
30 | C/C(=N\NC(=O)CNc1cccc(C)c1)c1ccc(Br)s1 | 0.0989
31 | O=C(NCCN1CCOCC1)C1CCC(=O)N1Cc1ccc(F)cc1 (stereo not drawn) | 0.194
32 | CCc1ccc(C(=O)N2CCCC2)s1 | 0.0133
33 | CC(=O)N/C(=C/c1ccc(OS(=O)(=O)c2ccc(C)cc2)cc1)C(=O)NCCO | -0.101
34 | CC1(C(=O)N2CC3(CC(c4ccccc4)=NO3)C[C@H]2C(=O)NCC(N)=O)CC1 (stereo partly drawn) | -0.0396
35 | Clc1ccc(-c2nnc3c4ccccc4nc(N4CCOCC4)n23)cc1Cl | -0.168
36 | COc1cc(CNCC(O)c2ccccc2)ccc1OCc1ccc(Cl)nc1 (stereo not drawn) | 1.26
37 | Cc1ccc(NC(=O)c2cc(N3C(=O)C=CC3=O)ccc2Cl)cc1C | -0.0892
38 | CCC(=O)Oc1ccc(C(=O)Nc2cccc(C(=O)c3ccccc3)c2)cc1 | 0.022
39 | Cc1ccc(CCNC(=O)C2CCCN(S(=O)(=O)c3c(C)noc3/C=C/N(C)C)C2)cc1 (stereo not drawn) | -0.519
40 | Cc1ccc(S(=O)(=O)Nc2cccc3cccnc23)cc1 | -0.731
41 | N#CCSc1nc2ccc(N3CCCCC3)cc2c(=O)n1Cc1ccccc1 | 0.65
42 | COc1ccc(NC(=S)N/N=C2\CC(C)(C)Oc3ccc(OC)cc32)cc1 | -0.239
43 | O=C(CCC(=O)N1CCc2ccccc21)N1CCc2ccccc21 | -0.329
44 | COc1cccc(-c2nc(Oc3cc(C)cc(C)c3)c3ccccc3n2)c1O | 0.123

Row | SMILES | z-score
45 | COc1ccc(CNC(=O)CN(Cc2ccc(C)cc2)S(=O)(=O)c2ccc(Cl)cc2)cc1 | 0.0059
46 | O=C(NC(=S)N1CCCCC1)C12CC3CC(CC(C3)C1)C2 | 5.6 (active)
47 | Clc1ccccc1CSc1nnc(-c2ccccn2)n1Cc1ccco1 | 0.314
48 | O=C(CC12CC3CC(CC(C3)C1)C2)NC(=S)N1CCCCC1 | 2.58
49 | CCC(c1nnnn1CCOC)N(Cc1ccc(C)cc1)Cc1cc2cc(OC)ccc2[nH]c1=O (stereo not drawn) | 0.378
50 | O=C(CSc1nc2cc(Cl)ccc2c(=O)n1Cc1ccco1)Nc1ccc(S(=O)(=O)N2CCOCC2)cc1 | 2.05
51 | C=CCN(CC=C)C(=S)NC(=O)c1ccc(C)c(Br)c1 | 15.3 (active)
52 | O=C(NC(=S)N(Cc1ccccc1)Cc1ccccc1)C1CCCCC1 | 0.526
53 | O=C(Nc1cccc(Cl)c1)Nc1ccc(Cl)cn1 | 0.563
54 | Cn1c(=O)cc(OCCCC(=O)Nc2ccccn2)c2ccccc21 | -0.243
55 | CN(C)S(=O)(=O)N1CCN(C(=O)N2CCCCCC2)CC1 | -0.197
56 | Oc1[nH]c2ccccc2c1N=NC(=S)NCC1CCCO1 (stereo not drawn) | 3.01 (active)
57 | Cc1ccc(C(CCN)c2ccco2)cc1 (stereo not drawn) | 0.345
58 | COCCNC(=O)Nc1ccc2nc(-c3cccs3)c(-c3cccs3)nc2c1 | -0.235
59 | CCOC(=O)Cc1csc(NC(=S)NC(=O)C(C)(C)C)n1 | 1.73
60 | CC(C)OC(=O)c1c(NC(=O)c2ccco2)sc2c1CCCCC2 | -0.501
61 | O=C(COC(=O)CN1C(=O)c2ccccc2C1=O)Nc1ncc(Cl)cc1Cl | 0.719
62 | Fc1ccc(Cn2nnnc2CN2CCN(C3CCCCC3)CC2)cc1 | 0.354
63 | COc1ccc2cc(C(=O)NCC(=O)O)sc(=O)c2c1OC | 3.42 (active)
64 | COc1ccccc1NS(=O)(=O)c1ccc(C)c(NC(=O)c2ccc(S(=O)(=O)N3CCCCCC3)cc2)c1 | -0.106
65 | Cc1cc(Nc2cccc([N+](=O)[O-])c2)n2c(nc3ccccc32)c1C#N | 0.0405
66 | COc1ccc(/C=N\NC(=O)/C(=C\Nc2nccc(C)n2)NC(=O)c2ccccc2)cc1 | -0.263

Row | SMILES | z-score
67 | Cc1cc(NS(=O)(=O)c2ccc(NC(=S)NC(=O)c3ccc(F)cc3)cc2)no1 | -0.0103
68 | C#CCn1c(S(=O)(=O)Cc2ccc(C)cc2)nc(-c2ccccc2)c1-c1ccccc1 | -0.259
69 | CCOC(=O)C1CCN(CCC(=O)Nc2cccc(Cl)c2C)CC1 | 0.732
70 | CCc1ccc(Nc2nnc(SCn3nnc4ccccc4c3=O)s2)cc1 | -0.292
71 | COc1ccc(-c2nnc(SC(C)C(=O)Nc3ccc4c(c3)OCCO4)o2)cc1 (stereo not drawn) | 1.65
72 | C=CCc1c(C)nc(SC)nc1Nc1ccccc1 | -0.563
73 | c1cc(-c2nnc3n2CCCCC3)ccn1 | 0.91
74 | O=C(Cn1c(C(F)(F)F)nc2ccccc21)c1ccc(Cl)cc1 | -0.0833
75 | O=C(c1cccc(-n2cnnn2)c1)N1CC=C(c2ccccc2)CC1 | 0.39
76 | O=C(CCCN1C(=O)c2cccc3cccc(c23)C1=O)N1CCN(c2ccccn2)CC1 | 0.0204
77 | CCOC(=O)c1cc(OC(=O)c2cccnc2)n(-c2ccccc2)n1 | -0.265
78 | CCn1cc(CNC(=O)CCc2ccc(OC)cc2)cn1 | 0.0492
79 | Cc1cc2c(cc1C)C(=O)NC(C)(C)C2 | 5.66 (active)
80 | COc1ccc(-c2cc(C(F)(F)F)c3c(n2)sc2c(O)cc(=O)[nH]c23)c(OC)c1 | 5.32 (active)
81 | Cc1ccc2nc(-c3ccc(Br)o3)oc(=O)c2c1 | -0.0466
82 | O=C(NC(=S)N1CCCCCC1)C1CC1 | 0.000532
83 | Cc1ccc(C)c(NS(=O)(=O)c2c(C)ccc3nsnc23)c1 | -0.891
84 | OCCn1c(SC2CCCCC2)nc2ccccc21 | 0.162
85 | COc1ccc(S(=O)(=O)NNC(=O)c2cc3c4ccccc4n(C)c3s2)cc1 | -0.127
86 | COc1ccccc1/C=C/C=N/N1CCN(Cc2cccc3ccccc23)CC1 | -0.494
87 | CS(=O)(=O)N1CCN(c2ccccc2NC(=O)c2cccc3ccccc23)CC1 | -0.227
88 | CCN=c1scc(C)n1/N=C/c1ccsc1 | -0.0195

Row | SMILES | z-score
89 | O=C(N/N=C/c1ccc([N+](=O)[O-])s1)c1ccncc1 | -0.428
90 | CCOC(=O)CSc1cc(CS(=O)c2ccc(Cl)cc2)nc(-c2ccccc2)n1 (stereo not drawn) | 0.0352
91 | Cc1cc(C)c2c(N)c3ccccc3nc2n1 | -0.0162
92 | O=C(NCc1ccccc1)C(=O)Nc1nc(C23CC4CC(CC(C4)C2)C3)cs1 | 3.44 (active)
93 | CCN(c1ccccc1)S(=O)(=O)c1ccc(NC(=S)NC(=O)c2ccc(Br)o2)cc1 | 5.31 (active)
94 | CCOc1ccc(OCC(=O)Nc2ccc(OC)cc2)cc1 | -0.476
95 | CCOC(=O)c1ccc(NC(=O)CSc2nnc(COc3ccccc3)n2C)cc1 | -0.177
96 | COc1ccc(NC2=NC(=S)N(c3ccc(C)cc3)C23CCCCC3)cc1 | 0.796
97 | CCc1nc(N2CCN(S(=O)(=O)c3ccc(Br)cc3)CC2)c2c(C)c(C)sc2n1 | -0.0531
98 | C(=N\n1cnnc1)/c1nc2ccccc2[nH]1 | -0.217
99 | S=c1[nH]cc(-c2ccccc2)n1-c1ccccc1 | 0.267
100 | COc1ccccc1C(=O)NNC(=S)NC(=O)c1ccco1 | 1.4
101 | Cc1nc2ccccc2c(=O)n1/N=C/c1ccccc1 | -0.0985
102 | CCn1c(=O)c(C(=O)NCCCO)c(O)c2ccccc21 | 3.51 (active)
103 | COC(=O)C(CC(C)C)NC(=O)c1ccc([N+](=O)[O-])cc1 (stereo not drawn) | 2.03
104 | O=C(Nc1ccc([N+](=O)[O-])cn1)c1cc(-c2cccc(Br)c2)nc2ccccc12 | 0.61
105 | COc1ccccc1NC(=O)CNC(=O)c1ccccc1C | 0.371
106 | COc1ccc(CCNC(=S)Nc2ccc(C)cc2C)cc1 | -0.0431
107 | O=C(CCCN1C(=O)c2ccccc2C1=O)OC1CSCC1NC(=O)c1ccccc1 (stereo not drawn) | -0.17
108 | Cc1cc2c(nn1)CCc1nonc1-2 | 0.0142
